Assay [1] can be described thus: A CellTox Green Cytotoxicity Assay to monitor cytotoxicity in HepG2 cells - 16 hour (AID 1224876). Also: nearly all actives have a fitted effect of over 45% in size. The method in brief:
(§1)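 Nonlytic assay: viable cells exclude the dye, so fluorescence scales with cell death. HepG2 at 600 cells/well, compounds added after 5 h, signal read across 40 h.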

Assay [2] in a line: qHTS RealTime-Glo MT Cell Viability Assay in HepG2 cells - 32 hour (AID 1224877). Also: nearly all actives have a fitted effect of over 55% in size. Summed up:
(§2)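 Viability was tracked continuously by NanoLuc luminescence from prosubstrate reduced by living HepG2 cells, at successive time points over 40 h of compound exposure. Cells with reagent were preincubated 5 h at 37 °C before compound addition.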
Background: qHTS replaces the single test concentration by a dilution series.

Assay [3] can be described thus: A CellTox Green Cytotoxicity Assay to monitor cytotoxicity in HepG2 cells - 24 hour (AID 1224878). Also: nearly all actives have a fitted effect of over 45% in size. Summed up:
as §1

Assay [4] in a line: A CellTox Green Cytotoxicity Assay to monitor cytotoxicity in HepG2 cells - 40 hour (AID 1224879). Also: nearly all actives have a fitted effect of over 40% in size. Summed up:
as §1

Assay [5] is described as follows: qHTS RealTime-Glo MT Cell Viability Assay in HEK293 cells - 0 hour (AID 1224880). Also: top concentration of the series differs between compounds; nearly all actives have a fitted effect of over 45% in size. Summed up:
(§3)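 Tox21 screen in HEK293 using RealTime-Glo MT chemistry, with cells and reagent co-dispensed. Luminescence proportional to viable cell number was captured at intervals during 40 h compound exposure at 37 C.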

Assay [6] in a line: A CellTox Green Cytotoxicity Assay to monitor cytotoxicity in HEK293 cells - 32 hour (AID 1224881). Also: nearly all actives have a fitted effect of over 40% in size. The method in brief: (§4)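 Seeding of HEK293 cells together with cytotoxicity dye preceded a 5 h incubation at 37 C/5% CO2. Test compounds in DMSO were then added and fluorescence monitored across 40 h.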
Assay [7] in a line: A CellTox Green Cytotoxicity Assay to monitor cytotoxicity in HepG2 cells - 0 hour (AID 1224882). Also: nearly all actives have a fitted effect of over 35% in size. The method in brief: as §1
A short description of assay [8]: A CellTox Green Cytotoxicity Assay to monitor cytotoxicity in HepG2 cells - 32 hour (AID 1224883). Also: nearly all actives have a fitted effect of over 50% in size. The method in brief:
as §1

A short description of assay [9]: A CellTox Green Cytotoxicity Assay to monitor cytotoxicity in HEK293 cells - 8 hour (AID 1224884). Also: nearly all actives have a fitted effect of over 35% in size. Summed up:
as §4

A short description of assay [10]: qHTS RealTime-Glo MT Cell Viability Assay in HepG2 cells - 16 hour (AID 1224885). Also: nearly all actives have a fitted effect of over 50% in size. Summed up:
as §2

Assay [11] can be described thus: qHTS RealTime-Glo MT Cell Viability Assay in HEK293 cells - 24 hour (AID 1224886). Also: top concentration of the series differs between compounds; nearly all actives have a fitted effect of over 50% in size. The method in brief: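 Viability tracked continuously by luminescence as live cells reduce a prosubstrate for NanoLuc; HEK293 cells preincubated 5 h, compound-treated at 37 C, and read at 0, 8, 16, 24, 32 and 40 h.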
Assay [12] is described as follows: qHTS RealTime-Glo MT Cell Viability Assay in HEK293 cells - 8 hour (AID 1224887). Also: top concentration of the series differs between compounds; nearly all actives have a fitted effect of over 50% in size. The method in brief: as §3
A short description of assay [13]: A CellTox Green Cytotoxicity Assay to monitor cytotoxicity in HEK293 cells - 16 hour (AID 1224888). Also: nearly all actives have a fitted effect of over 35% in size. Summed up:
as §4

The nature of assay [14]: qHTS RealTime-Glo MT Cell Viability Assay in HepG2 cells - 0 hour (AID 1224889). Also: nearly all actives have a fitted effect of over 50% in size. The method in brief: as §2
Assay [15] in a line: A CellTox Green Cytotoxicity Assay to monitor cytotoxicity in HepG2 cells - 8 hour (AID 1224890). Also: nearly all actives have a fitted effect of over 45% in size. Also: potency is read from the fitted curve at half-maximal effect. Summed up:
as §1

Assay [16] in a line: qHTS assay to identify small molecule antagonists of the estrogen receptor alpha (ER-alpha) signaling pathway using the BG1 cell line in the presence of 0.1 nM 17-beta-estradiol - cell viability counter screen (AID 1259241). Also: nearly all actives have a fitted effect of over 40% in size. Summed up: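 VM7Luc4E2 cells (endogenous full-length ER-alpha, 4xERE-luciferase), cultured 5 days in charcoal-stripped serum, exposed to compounds with 0.1 nM 17beta-estradiol (final) for 22 hr at 37C. Viability read in same wells as live-cell protease fluorescence after 30 min.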

Assay [17] in a line: qHTS assay to identify small molecule antagonists of the androgen receptor (AR) signaling pathway using the MDA cell line in the presence of 0.5 nM R1881 - cell viability counter screen (AID 1259242). Also: nearly all actives have a fitted effect of over 45% in size. Summed up: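 R1881 at 0.5 nM final stimulated MDA-kb2 cells during 16 hr compound treatment at 37C. Cytotoxicity read: CellTiter-Fluor fluorescence after 30 min.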
For assay [18], the target named is Androgen receptor (Homo sapiens) (UniProt P10275). The assay can be described thus: qHTS assay to identify small molecule antagonists of the androgen receptor (AR) signaling pathway using the MDA cell line in the presence of 0.5 nM R1881 (AID 1259243). Also: nearly all actives have a fitted effect of over 50% in size. The method in brief: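 We exposed MDA-kb2 cells to compounds under 0.5 nM R1881 stimulation for 16 hr at 37C and quantified MMTV-driven luciferase by luminescence.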

Assay [19] concerns the target Estrogen receptor (Homo sapiens) (UniProt P03372). The assay can be described thus: qHTS assay to identify small molecule antagonists of the estrogen receptor alpha (ER-alpha) signaling pathway using the BG1 cell line in the presence of 0.1 nM 17-beta-estradiol (AID 1259244). Also: nearly all actives have a fitted effect of over 50% in size. The method in brief: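 VM7Luc4E2; 4xERE-luciferase; 0.1 nM E2 final; 22 h co-incubation, 37C; ONE-Glo luminescence after 30 min at room temperature.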

Assay [20] is described as follows: qHTS assay to identify small molecule phospholipidosis (PLD) inducers (AID 1259344; active = well fitted curve in the direction sought with a large enough effect; an effect the other way counts as inactive or inconclusive). Summed up:
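Quantitative HTS in HepG2: compound plus LipidTOX Red dye for 24 h, paraformaldehyde fixation with Hoechst 33342, widefield high-content imaging; amiodarone as positive and DMSO as negative control.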

A number with no mark means an inactive call. Results filed as inconclusive are left out. Calls of active or inactive are those of the source. Unless noted, calls follow the shape of the dose curve; as a rule, active = well fitted curve in the direction sought with a large enough effect in the repeat runs; inconclusive = weak or mixed curves; inactive = no such curve, though single readings can be large; an effect the other way counts as inactive or inconclusive.

Chain of Estrogen receptor (Homo sapiens) (P03372 whole entry, looked up): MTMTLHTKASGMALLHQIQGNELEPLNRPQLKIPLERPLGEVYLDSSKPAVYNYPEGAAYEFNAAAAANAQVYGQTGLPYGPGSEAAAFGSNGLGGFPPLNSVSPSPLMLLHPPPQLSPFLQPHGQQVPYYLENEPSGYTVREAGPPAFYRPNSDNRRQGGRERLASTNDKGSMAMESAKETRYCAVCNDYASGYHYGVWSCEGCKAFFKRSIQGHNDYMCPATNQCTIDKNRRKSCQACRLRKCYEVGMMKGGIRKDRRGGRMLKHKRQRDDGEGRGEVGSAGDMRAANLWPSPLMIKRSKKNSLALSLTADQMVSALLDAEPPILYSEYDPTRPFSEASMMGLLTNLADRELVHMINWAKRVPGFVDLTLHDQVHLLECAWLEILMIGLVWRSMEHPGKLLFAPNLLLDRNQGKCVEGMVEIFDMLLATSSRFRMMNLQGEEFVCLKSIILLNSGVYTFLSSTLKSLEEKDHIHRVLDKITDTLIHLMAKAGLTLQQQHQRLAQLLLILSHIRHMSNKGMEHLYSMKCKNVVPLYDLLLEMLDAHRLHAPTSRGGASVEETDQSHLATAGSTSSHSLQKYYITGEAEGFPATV
Chain of Androgen receptor (Homo sapiens) (P10275 whole entry, looked up): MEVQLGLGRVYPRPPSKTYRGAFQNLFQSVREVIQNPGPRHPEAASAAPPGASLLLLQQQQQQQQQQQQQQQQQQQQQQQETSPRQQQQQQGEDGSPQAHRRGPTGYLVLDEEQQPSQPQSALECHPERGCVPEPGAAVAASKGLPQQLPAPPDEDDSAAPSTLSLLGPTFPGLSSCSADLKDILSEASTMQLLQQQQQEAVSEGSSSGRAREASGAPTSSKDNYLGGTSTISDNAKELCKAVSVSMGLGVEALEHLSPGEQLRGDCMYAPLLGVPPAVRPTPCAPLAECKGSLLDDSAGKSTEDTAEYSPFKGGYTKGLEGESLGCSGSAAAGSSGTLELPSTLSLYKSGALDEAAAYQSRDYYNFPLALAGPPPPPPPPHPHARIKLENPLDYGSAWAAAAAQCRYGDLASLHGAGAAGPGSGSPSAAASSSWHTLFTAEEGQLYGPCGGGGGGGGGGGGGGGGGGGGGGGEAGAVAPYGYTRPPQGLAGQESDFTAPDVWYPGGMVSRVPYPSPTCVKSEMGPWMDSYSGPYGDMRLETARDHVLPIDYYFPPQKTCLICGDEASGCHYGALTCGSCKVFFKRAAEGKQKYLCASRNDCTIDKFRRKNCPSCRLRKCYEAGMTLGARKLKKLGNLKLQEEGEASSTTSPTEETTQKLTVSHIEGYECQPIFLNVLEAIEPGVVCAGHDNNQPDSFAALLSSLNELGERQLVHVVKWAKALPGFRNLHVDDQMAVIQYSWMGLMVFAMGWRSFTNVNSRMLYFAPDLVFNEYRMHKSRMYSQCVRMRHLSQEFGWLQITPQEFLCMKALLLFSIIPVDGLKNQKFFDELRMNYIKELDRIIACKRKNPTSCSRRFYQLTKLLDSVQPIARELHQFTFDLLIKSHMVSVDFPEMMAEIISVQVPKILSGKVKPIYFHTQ

Regarding `CC(=O)OC(C)c1ccccc1` (configuration not stated), the Potency entry in assay [1], in [3], in [4], in assay [6], in assay [7] and in assay [8] was “inactive” throughout. The Potency result in [9], in assay [11], in [12], in [13], in assay [14] and in [15] was “inactive” throughout. Besides, the Potency result in assay [16] was “inactive”. Further, the molecule was classed as inactive in assay [2], in assay [5] and in assay [10].

For the molecule `CC(C)CCCC(C)CC=O` (configuration not stated), the Potency result in assay [1], in [3], in assay [4], in [6], in assay [7] and in assay [8] was “inactive” throughout. Besides, the Potency entry in [9], in assay [11], in [12], in [13], in assay [14] and in [16] was “inactive” in each case. In addition, the Potency entry in assay [17] is “inactive”. For the same molecule, the call in assay [2], in [5] and in [10] was inactive. Besides, the Potency in [15] is 21.9 µM (active).

For `CC(C)COC(=O)CCCCC(=O)OCC(C)C`, the Potency entry in assay [1], in [3], in assay [4], in assay [6], in assay [7] and in [8] was “inactive” each time. For the same molecule, the Potency result in assay [9], in [11], in assay [12], in assay [13], in [14] and in assay [15] was “inactive” throughout. The Potency entry in assay [16] and in assay [17] was “inactive” each time. In addition, the outcome in assay [2], in assay [5] and in [10] was inactive.

Take `CCCCCCCCCCC`: the Potency entry in [1], in assay [3], in assay [4], in assay [6], in [7] and in assay [8] was “inactive” throughout. Further, the Potency entry in assay [9], in assay [11], in [12], in [13], in [14] and in assay [15] was “inactive” in each case. The Potency entry in [16], in assay [17] and in assay [19] was “inactive” in each case. Moreover, the call in assay [2], in assay [5], in assay [10] and in [18] was inactive.

As to `CN[C@@H]1[C@H](O)[C@H](NC)[C@H]2O[C@@]3(O)C(=O)C[C@@H](C)O[C@H]3O[C@@H]2[C@H]1O`, the Potency result in assay [1], in assay [3], in assay [4], in assay [6], in [7] and in assay [8] was “inactive” each time. Further, the Potency result in assay [9], in [11], in [12], in [13], in assay [14] and in assay [15] was “inactive” each time. In addition, the Potency entry in assay [16], in [17] and in assay [19] was “inactive” each time. Besides, the result in assay [2], in assay [5], in assay [10], in assay [18] and in assay [20] was inactive.

For `C/C=C(\C)C(=O)OCC/C=C\CC`, the Potency result in assay [1], in assay [3], in assay [4], in assay [6], in assay [7] and in assay [8] was “inactive” in each case. Further, the Potency entry in assay [9], in [11], in assay [12], in assay [13], in assay [14] and in assay [15] was “inactive” in each case. In addition, the Potency result in assay [16] is “inactive”. Also, the call in assay [2], in [5] and in assay [10] was inactive.

Regarding `NC(Cc1c[nH]c2ccccc12)C(=O)O` (configuration not stated), the Potency result in assay [1], in assay [3], in assay [4], in assay [6], in [7] and in assay [8] was “inactive” in each case. Also, the Potency result in [9], in [11], in assay [12], in assay [13], in assay [14] and in [15] was “inactive” each time. Besides, the Potency result in assay [16] and in assay [17] was “inactive” throughout. In addition, the molecule was classed as inactive in assay [2], in [5] and in assay [10].
